# Columns and labels:
# Test in all cases: DAPPL (digital affinity profiling via proximity ligation, sequencing); 10 mM Tris-HCl pH 7.5, 50 mM NaCl, 1 mM DTT, 4% glycerol, room temperature, 30 min; GST-TFs on glutathione beads, 16-mer random dsDNA library, 0.1% formaldehyde crosslink after washing; high values mean tight binding
# [1] = target: T1, FLI1 (Homo sapiens, UniProt Q01543 1-452); conditions: protein: recombinant; tags: N-terminal GST; dsDNA, one strand shown
# T1 sequence: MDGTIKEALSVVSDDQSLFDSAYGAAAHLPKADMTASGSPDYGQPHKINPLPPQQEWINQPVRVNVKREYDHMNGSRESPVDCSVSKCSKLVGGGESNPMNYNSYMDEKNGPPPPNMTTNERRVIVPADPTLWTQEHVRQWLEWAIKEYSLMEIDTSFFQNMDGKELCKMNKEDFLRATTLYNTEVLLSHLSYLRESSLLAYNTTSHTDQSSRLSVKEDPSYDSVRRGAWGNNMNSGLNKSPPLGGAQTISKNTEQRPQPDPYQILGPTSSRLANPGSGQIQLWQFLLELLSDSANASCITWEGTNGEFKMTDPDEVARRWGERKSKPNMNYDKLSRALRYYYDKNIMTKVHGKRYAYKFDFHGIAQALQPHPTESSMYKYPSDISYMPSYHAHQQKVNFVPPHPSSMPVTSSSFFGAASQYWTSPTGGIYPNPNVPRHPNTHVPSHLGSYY
# Method in brief: (§1)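 GST fusions of human transcription factors were expressed in yeast and captured with glutathione beads. Once given DNA barcodes and pooled alongside a tag-only sample, they were incubated for 30 min at room temperature with 200 nmole of a random double-stranded 16-mer DNA library in Tris/NaCl/DTT/glycerol buffer, then washed, crosslinked (0.1% formaldehyde), proximity-ligated, PCR-amplified and sequenced on an Illumina NextSeq500. The binding signal of each hexamer is its read frequency for a factor divided by its frequency for the tag-only sample.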
# [2] = target: T2, ELK1 (Homo sapiens, UniProt P19419 1-428); conditions: protein: recombinant; tags: N-terminal GST; dsDNA, one strand shown
# T2 sequence: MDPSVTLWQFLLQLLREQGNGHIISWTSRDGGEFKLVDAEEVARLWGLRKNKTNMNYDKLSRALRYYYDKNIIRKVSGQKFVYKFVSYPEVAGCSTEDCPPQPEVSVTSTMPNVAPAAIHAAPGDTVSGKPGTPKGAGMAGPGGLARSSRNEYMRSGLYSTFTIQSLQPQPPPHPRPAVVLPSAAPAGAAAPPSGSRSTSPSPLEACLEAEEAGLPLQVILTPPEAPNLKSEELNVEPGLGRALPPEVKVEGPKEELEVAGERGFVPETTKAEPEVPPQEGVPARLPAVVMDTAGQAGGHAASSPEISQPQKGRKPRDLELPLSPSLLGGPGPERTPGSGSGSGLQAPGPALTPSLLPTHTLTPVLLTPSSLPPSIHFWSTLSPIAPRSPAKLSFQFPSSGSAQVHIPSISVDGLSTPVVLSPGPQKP
# Method in brief: as §1
# [3] = target: T3, GABPA (Homo sapiens, UniProt Q06546 1-454); conditions: protein: recombinant; tags: N-terminal GST; dsDNA, one strand shown
# T3 sequence: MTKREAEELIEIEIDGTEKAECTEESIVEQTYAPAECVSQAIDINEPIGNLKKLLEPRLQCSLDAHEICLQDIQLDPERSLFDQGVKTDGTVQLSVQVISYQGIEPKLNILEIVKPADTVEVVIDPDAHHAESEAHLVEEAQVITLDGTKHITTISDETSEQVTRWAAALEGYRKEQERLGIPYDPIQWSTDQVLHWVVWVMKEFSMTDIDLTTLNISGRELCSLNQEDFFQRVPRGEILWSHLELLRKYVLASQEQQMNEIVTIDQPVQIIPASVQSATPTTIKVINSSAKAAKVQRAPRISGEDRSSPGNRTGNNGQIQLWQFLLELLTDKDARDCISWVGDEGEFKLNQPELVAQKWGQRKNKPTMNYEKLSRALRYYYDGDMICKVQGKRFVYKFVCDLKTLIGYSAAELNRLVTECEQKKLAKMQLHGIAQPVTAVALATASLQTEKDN
# Method in brief: as §1
# [4] = target: T4, ERG (Homo sapiens, UniProt P11308 1-479); conditions: protein: recombinant; tags: N-terminal GST; dsDNA, one strand shown
# T4 sequence: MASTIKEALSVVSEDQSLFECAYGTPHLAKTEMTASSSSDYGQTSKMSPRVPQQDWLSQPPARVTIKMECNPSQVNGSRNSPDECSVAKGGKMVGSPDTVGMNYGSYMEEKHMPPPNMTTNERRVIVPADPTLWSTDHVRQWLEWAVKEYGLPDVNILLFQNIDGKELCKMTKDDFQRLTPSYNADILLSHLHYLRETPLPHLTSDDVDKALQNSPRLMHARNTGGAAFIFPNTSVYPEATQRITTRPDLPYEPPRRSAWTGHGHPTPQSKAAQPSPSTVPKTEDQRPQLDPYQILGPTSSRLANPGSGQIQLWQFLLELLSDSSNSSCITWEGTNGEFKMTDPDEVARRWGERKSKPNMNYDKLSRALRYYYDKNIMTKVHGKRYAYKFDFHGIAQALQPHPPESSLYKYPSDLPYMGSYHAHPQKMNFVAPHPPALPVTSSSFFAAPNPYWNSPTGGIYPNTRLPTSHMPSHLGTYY
# Method in brief: as §1
# [5] = target: ELF1 (Homo sapiens, UniProt P32519 1-619); conditions: protein: recombinant; tags: N-terminal GST; dsDNA, one strand shown
# ELF1, sequence (P32519 whole entry): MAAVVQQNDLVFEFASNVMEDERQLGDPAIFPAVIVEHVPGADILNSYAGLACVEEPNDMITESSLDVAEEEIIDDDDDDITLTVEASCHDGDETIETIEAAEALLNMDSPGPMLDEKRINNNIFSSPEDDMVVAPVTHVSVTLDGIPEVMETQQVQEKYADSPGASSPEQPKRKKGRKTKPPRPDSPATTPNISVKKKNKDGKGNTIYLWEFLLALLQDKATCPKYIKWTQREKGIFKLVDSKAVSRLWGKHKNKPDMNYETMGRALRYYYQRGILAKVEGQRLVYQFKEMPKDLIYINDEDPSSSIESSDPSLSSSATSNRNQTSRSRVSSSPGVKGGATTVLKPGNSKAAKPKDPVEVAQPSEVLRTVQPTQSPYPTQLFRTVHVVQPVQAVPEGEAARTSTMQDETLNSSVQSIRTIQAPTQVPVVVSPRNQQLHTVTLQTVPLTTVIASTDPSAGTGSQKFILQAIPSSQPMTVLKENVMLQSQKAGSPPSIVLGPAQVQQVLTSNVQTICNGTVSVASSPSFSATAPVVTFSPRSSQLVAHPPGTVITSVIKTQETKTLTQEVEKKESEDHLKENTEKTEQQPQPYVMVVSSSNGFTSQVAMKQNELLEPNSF
# Method in brief: as §1
# [6] = target: T5, EHF (Homo sapiens, UniProt Q9NZC4 1-300); conditions: protein: recombinant; tags: N-terminal GST; dsDNA, one strand shown
# T5 sequence: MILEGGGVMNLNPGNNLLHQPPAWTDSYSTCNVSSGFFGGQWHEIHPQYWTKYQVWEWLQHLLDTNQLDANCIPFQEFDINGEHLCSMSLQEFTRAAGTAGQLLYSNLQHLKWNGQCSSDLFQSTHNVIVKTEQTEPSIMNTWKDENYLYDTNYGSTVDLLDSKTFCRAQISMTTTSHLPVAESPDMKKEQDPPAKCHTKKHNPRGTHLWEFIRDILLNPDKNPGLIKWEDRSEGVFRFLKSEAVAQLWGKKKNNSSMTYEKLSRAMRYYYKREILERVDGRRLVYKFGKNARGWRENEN
# Method in brief: as §1
# [7] = target: SPI1 (Homo sapiens, UniProt P17947 1-270); conditions: protein: recombinant; tags: N-terminal GST; dsDNA, one strand shown
# Method in brief: as §1
# [8] = target: SPIB (Homo sapiens, UniProt Q01892 1-262); conditions: protein: recombinant; tags: N-terminal GST; dsDNA, one strand shown
# SPIB, sequence (Q01892 whole entry): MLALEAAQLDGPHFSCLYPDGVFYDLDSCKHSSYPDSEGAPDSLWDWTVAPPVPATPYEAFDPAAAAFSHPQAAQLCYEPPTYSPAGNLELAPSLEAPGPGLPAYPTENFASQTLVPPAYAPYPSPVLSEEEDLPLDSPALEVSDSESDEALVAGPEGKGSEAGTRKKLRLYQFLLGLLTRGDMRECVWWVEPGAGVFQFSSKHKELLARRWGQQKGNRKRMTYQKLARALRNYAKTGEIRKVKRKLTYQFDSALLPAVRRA
# Method in brief: as §1
# [9] = target: T6, ELK3 (Homo sapiens, UniProt P41970 1-407); conditions: protein: recombinant; tags: N-terminal GST; dsDNA, one strand shown
# T6 sequence: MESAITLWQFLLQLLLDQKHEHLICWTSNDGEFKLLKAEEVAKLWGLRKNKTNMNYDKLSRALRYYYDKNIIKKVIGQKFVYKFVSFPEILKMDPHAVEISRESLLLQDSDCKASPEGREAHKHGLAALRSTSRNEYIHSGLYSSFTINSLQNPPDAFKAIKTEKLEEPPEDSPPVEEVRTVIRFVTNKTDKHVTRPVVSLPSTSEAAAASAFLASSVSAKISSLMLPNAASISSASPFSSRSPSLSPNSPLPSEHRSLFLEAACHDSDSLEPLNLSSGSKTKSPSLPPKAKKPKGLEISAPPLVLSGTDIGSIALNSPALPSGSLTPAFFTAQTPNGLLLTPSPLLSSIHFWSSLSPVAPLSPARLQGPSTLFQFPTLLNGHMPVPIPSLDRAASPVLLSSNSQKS
# Method in brief: as §1
# [10] = target: T7, FEV (Homo sapiens, UniProt Q99581 1-238); conditions: protein: recombinant; tags: N-terminal GST; dsDNA, one strand shown
# T7 sequence: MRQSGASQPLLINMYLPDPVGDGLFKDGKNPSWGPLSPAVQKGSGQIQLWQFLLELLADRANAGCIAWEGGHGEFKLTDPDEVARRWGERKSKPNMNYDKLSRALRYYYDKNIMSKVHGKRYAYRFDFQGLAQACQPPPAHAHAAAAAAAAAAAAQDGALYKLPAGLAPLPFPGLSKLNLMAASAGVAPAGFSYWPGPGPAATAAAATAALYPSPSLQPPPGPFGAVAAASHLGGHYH
# Method in brief: as §1
# [11] = target: ETV5 (Homo sapiens, UniProt P41161 1-510); conditions: protein: recombinant; tags: N-terminal GST; dsDNA, one strand shown
# ETV5, sequence (P41161 whole entry): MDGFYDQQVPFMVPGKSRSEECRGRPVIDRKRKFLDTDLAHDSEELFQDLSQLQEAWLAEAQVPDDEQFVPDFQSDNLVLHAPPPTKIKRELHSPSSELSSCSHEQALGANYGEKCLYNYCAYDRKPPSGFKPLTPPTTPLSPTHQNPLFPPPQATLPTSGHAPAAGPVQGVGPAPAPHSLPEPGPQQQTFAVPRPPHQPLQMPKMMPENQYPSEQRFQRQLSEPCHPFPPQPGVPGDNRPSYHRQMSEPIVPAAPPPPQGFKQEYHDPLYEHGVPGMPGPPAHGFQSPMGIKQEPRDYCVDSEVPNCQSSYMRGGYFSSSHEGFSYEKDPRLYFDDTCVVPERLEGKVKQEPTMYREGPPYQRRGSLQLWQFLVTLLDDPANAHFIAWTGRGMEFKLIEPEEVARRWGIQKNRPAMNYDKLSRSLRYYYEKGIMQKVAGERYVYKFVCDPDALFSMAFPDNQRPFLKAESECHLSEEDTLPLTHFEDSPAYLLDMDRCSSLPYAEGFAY
# Method in brief: as §1
# [12] = target: HSF1 (Homo sapiens, UniProt Q00613 1-529); conditions: protein: recombinant; tags: N-terminal GST; chain copies: 3; dsDNA, one strand shown
# HSF1, sequence (Q00613 whole entry): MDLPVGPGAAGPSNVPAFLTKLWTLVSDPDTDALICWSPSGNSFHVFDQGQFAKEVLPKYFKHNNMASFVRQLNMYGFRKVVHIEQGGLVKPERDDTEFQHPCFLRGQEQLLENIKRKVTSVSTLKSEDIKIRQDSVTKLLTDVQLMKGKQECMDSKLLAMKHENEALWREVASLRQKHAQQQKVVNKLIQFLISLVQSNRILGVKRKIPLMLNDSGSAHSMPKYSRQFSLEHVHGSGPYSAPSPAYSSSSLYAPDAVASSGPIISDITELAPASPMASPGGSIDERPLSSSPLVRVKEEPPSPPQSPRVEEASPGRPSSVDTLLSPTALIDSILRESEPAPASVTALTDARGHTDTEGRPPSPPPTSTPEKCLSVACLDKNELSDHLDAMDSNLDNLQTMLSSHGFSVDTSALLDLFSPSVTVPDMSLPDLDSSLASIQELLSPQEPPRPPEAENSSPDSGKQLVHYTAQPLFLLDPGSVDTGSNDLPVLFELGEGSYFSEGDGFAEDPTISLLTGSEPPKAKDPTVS
# Method in brief: as §1
# [13] = target: T8, SPIC (Homo sapiens, UniProt Q8N5J4 1-248); conditions: protein: recombinant; tags: N-terminal GST; dsDNA, one strand shown
# T8 sequence: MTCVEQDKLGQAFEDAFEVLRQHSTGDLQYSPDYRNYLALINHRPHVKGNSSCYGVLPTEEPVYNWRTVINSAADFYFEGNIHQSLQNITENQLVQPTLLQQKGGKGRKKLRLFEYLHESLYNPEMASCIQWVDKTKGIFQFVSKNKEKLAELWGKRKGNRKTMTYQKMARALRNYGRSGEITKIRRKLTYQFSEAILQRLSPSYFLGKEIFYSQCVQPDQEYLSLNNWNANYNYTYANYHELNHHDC
# Method in brief: as §1
# [14] = target: ELF4 (Homo sapiens, UniProt Q99607 1-663); conditions: protein: recombinant; tags: N-terminal GST; dsDNA, one strand shown
# ELF4, sequence (Q99607 whole entry): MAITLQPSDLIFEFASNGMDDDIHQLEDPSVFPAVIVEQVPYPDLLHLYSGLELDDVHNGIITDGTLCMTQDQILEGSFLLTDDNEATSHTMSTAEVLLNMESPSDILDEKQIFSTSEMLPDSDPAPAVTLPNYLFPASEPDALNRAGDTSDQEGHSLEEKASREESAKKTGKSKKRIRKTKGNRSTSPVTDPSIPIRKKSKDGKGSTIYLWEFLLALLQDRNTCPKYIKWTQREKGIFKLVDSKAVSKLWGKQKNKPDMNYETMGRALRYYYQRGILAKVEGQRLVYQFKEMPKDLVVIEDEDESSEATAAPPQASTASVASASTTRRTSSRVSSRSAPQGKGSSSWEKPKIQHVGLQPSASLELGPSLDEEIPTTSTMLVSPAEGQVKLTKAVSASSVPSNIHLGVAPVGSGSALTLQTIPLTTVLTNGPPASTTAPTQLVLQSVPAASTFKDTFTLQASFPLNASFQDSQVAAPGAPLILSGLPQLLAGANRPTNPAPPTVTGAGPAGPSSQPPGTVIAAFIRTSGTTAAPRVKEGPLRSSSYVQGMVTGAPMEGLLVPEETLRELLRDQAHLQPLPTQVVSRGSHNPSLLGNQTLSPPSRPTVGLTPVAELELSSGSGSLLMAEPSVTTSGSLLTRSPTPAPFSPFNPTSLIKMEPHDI
# Method in brief: as §1
# [15] = target: T9, ELK4 (Homo sapiens, UniProt P28324-2 1-405); conditions: protein: recombinant; tags: N-terminal GST; dsDNA, one strand shown
# T9 sequence: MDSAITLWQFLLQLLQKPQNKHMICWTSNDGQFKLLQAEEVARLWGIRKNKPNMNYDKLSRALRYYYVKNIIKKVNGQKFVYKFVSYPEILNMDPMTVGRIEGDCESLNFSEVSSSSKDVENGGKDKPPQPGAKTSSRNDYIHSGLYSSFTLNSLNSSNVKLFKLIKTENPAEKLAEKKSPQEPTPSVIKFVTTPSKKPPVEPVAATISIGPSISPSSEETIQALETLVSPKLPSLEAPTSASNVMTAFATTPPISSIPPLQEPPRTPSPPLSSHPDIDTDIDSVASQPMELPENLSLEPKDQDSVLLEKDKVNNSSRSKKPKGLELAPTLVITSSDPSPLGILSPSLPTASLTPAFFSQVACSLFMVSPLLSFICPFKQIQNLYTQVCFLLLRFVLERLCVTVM
# Method in brief: as §1
# [16] = target: T10, ETV2 (Homo sapiens, UniProt O00321 1-342); conditions: protein: recombinant; tags: N-terminal GST; dsDNA, one strand shown
# T10 sequence: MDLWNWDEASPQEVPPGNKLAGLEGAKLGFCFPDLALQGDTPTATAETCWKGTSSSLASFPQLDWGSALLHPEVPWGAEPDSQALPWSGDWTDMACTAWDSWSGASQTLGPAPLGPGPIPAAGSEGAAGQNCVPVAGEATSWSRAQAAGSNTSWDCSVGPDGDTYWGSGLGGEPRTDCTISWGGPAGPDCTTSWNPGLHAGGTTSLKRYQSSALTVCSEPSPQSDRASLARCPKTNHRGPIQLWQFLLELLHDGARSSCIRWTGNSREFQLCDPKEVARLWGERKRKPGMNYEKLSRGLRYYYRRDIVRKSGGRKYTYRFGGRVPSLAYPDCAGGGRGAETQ
# Method in brief: as §1
# [17] = target: T11, ELF3 (Homo sapiens, UniProt P78545 1-371); conditions: protein: recombinant; tags: N-terminal GST; dsDNA, one strand shown
# T11 sequence: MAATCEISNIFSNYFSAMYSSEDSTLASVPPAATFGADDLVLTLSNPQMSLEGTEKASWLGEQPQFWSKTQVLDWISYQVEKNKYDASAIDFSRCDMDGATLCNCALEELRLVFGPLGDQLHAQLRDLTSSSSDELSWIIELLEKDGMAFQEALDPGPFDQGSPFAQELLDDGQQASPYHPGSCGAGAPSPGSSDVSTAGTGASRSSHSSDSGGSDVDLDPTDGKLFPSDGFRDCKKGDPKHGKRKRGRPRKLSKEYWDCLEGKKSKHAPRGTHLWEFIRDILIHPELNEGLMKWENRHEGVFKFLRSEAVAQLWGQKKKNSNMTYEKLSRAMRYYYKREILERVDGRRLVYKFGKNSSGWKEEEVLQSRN
# Method in brief: as §1
# [18] = target: CRX (Homo sapiens, UniProt O43186 1-299); conditions: protein: recombinant; tags: N-terminal GST; dsDNA, one strand shown
# CRX, sequence (O43186 whole entry): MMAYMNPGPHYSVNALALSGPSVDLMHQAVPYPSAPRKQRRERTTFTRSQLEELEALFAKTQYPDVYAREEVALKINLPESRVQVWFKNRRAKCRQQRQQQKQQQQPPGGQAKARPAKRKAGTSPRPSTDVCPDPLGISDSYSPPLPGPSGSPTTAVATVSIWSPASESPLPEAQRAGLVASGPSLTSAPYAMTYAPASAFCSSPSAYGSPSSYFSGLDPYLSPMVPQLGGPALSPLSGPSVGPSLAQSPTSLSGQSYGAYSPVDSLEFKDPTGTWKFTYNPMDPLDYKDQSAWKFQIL
# Method in brief: as §1
# [19] = target: ETV1 (Homo sapiens, UniProt P50549 1-477); conditions: protein: recombinant; tags: N-terminal GST; dsDNA, one strand shown
# ETV1, sequence (P50549 whole entry): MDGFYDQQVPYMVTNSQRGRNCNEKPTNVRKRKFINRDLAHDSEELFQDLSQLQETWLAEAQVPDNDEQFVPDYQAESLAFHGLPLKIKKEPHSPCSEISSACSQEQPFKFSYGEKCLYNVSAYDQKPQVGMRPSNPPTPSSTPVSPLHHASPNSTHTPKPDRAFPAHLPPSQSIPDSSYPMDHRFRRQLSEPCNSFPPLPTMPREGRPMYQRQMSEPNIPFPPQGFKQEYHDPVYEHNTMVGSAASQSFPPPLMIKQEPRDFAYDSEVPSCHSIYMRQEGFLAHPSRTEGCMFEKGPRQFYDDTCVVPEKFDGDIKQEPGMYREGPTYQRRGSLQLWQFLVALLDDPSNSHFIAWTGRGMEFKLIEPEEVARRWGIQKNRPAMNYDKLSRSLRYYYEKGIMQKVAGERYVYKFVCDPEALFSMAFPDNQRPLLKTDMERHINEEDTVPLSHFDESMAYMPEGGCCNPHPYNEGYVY
# Method in brief: as §1
sequence,measurement,setting,value
CGACTT,binding signal,[1],"1.84 fold enrichment (6-mer frequency, TF over GST control)"
same,binding signal,[2],"1.85 fold enrichment (6-mer frequency, TF over GST control)"
same,binding signal,[3],"1.58 fold enrichment (6-mer frequency, TF over GST control)"
same,binding signal,[4],"1.84 fold enrichment (6-mer frequency, TF over GST control)"
same,binding signal,[5],"1.69 fold enrichment (6-mer frequency, TF over GST control)"
same,binding signal,[6],"1.8 fold enrichment (6-mer frequency, TF over GST control)"
same,binding signal,[7],"1.9 fold enrichment (6-mer frequency, TF over GST control)"
same,binding signal,[8],"1.79 fold enrichment (6-mer frequency, TF over GST control)"
same,binding signal,[9],"1.94 fold enrichment (6-mer frequency, TF over GST control)"
same,binding signal,[10],"2 fold enrichment (6-mer frequency, TF over GST control)"
same,binding signal,[11],"1.65 fold enrichment (6-mer frequency, TF over GST control)"
same,binding signal,[12],"1.57 fold enrichment (6-mer frequency, TF over GST control)"
same,binding signal,[13],"1.65 fold enrichment (6-mer frequency, TF over GST control)"
same,binding signal,[14],"1.69 fold enrichment (6-mer frequency, TF over GST control)"
same,binding signal,[15],"1.97 fold enrichment (6-mer frequency, TF over GST control)"
same,binding signal,[16],"1.72 fold enrichment (6-mer frequency, TF over GST control)"
same,binding signal,[17],"1.7 fold enrichment (6-mer frequency, TF over GST control)"
same,binding signal,[18],"1.74 fold enrichment (6-mer frequency, TF over GST control)"
same,binding signal,[19],"1.72 fold enrichment (6-mer frequency, TF over GST control)"

# From article PMC7862700, “An all-to-all approach to the identification of sequence-specific readers for epigenetic DNA modifications on cytosine”
